Data reported in PubChem BioAssay (NCATS).
Records with an inconclusive call do not appear. Active and inactive are the calls of the source. Calls come from the whole dose curve; as a rule, active = well fitted curve in the direction sought with a large enough effect; inconclusive = small, poorly fitted or top-dose-only effect, or another doubt; inactive = no such curve, though single readings can be large; an effect the other way counts as inactive or inconclusive.

Columns and labels:
[1] = qHTS of pediatric cancer cell lines to identify multiple opportunities for drug repurposing: Primary screen for BT-37 cells (AID 1347094); note: series mostly up to about 57 µM
Procedure, shortened: (§1)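 Quantitative HTS format: each compound titrated (MIPE 11 points from 0.78 nM, NPC 8 points from 0.59 nM) onto cells plated 5 hours earlier. After 48 h at 37 degrees C, CellTiter-Glo luminescence was recorded.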

[2] = qHTS of pediatric cancer cell lines to identify multiple opportunities for drug repurposing: Primary screen for NB-EBc1 cells (AID 1347095)
Procedure, shortened: as §1

[3] = qHTS of pediatric cancer cell lines to identify multiple opportunities for drug repurposing: Primary screen for U-2 OS cells (AID 1347096); note: nearly all actives have a fitted effect of over 50% in size
Procedure, shortened: (§2)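 Viability after 48 h compound treatment at 37C, 500-1,000 cells/well, read as ATP luminescence with CellTiter-Glo. Primary screens used 11-point (MIPE, 0.78 nM-46 µM) or 8-point (NPC, 0.59 nM-46 µM) final concentrations; follow-up screens used 11-point dilutions.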

[4] = qHTS of pediatric cancer cell lines to identify multiple opportunities for drug repurposing: Primary screen for Saos-2 cells (AID 1347097); note: nearly all actives have a fitted effect of over 40% in size
Procedure, shortened: as §1

[5] = qHTS of pediatric cancer cell lines to identify multiple opportunities for drug repurposing: Primary screen for SK-N-SH cells (AID 1347098);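 note: DMSO served as neutral control and bortezomib at 2.3 µM as positive control; nearly all actives have a fitted effect of over 65% in size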
Procedure, shortened: (§3)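 Cells (500-1,000/well) rested 5 h, then received compounds for 48 h; metabolically active cells were measured by CellTiter-Glo luminescence. Final concentrations spanned up to 46 µM (MIPE, 11-point) or 0.59 nM-46 µM (NPC, 8-point) in primary screens, 11-point in follow-ups.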

[6] = qHTS of pediatric cancer cell lines to identify multiple opportunities for drug repurposing: Primary screen for NB1643 cells (AID 1347099); note: nearly all actives have a fitted effect of over 50% in size
Procedure, shortened: as §1

[7] = qHTS of pediatric cancer cell lines to identify multiple opportunities for drug repurposing: Primary screen for LAN-5 cells (AID 1347100)
Procedure, shortened: as §2

[8] = qHTS of pediatric cancer cell lines to identify multiple opportunities for drug repurposing: Primary screen for BT-12 cells (AID 1347101); note: nearly all actives have a fitted effect of over 25% in size
Procedure, shortened: as §3

[9] = qHTS of pediatric cancer cell lines to identify multiple opportunities for drug repurposing: Primary screen for Rh18 cells (AID 1347102); note: nearly all actives have a fitted effect of over 65% in size
Procedure, shortened: as §2

[10] = qHTS of pediatric cancer cell lines to identify multiple opportunities for drug repurposing: Primary screen for OHS-50 cells (AID 1347103); note: nearly all actives have a fitted effect of over 40% in size
Procedure, shortened: as §3

[11] = qHTS of pediatric cancer cell lines to identify multiple opportunities for drug repurposing: Primary screen for RD cells (AID 1347104); note: nearly all actives have a fitted effect of over 55% in size
Procedure, shortened: as §1

[12] = qHTS of pediatric cancer cell lines to identify multiple opportunities for drug repurposing: Primary screen for MG 63 (6-TG R) cells (AID 1347105); note: nearly all actives have a fitted effect of over 50% in size
Procedure, shortened: as §1

[13] = qHTS of pediatric cancer cell lines to identify multiple opportunities for drug repurposing: Primary screen for control Hh wild type fibroblast cells (AID 1347106);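 note: series mostly up to about 46 µM; a drop in luminescence marks cytotoxicity and a rise apparent proliferation; nearly all actives have a fitted effect of over 55% in size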
Procedure, shortened: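 Cells (500-1,000/well) in growth media were settled 5 h at 37 degrees C, then given compounds for 48 h. Viability was read as CellTiter-Glo luminescence. Primary runs used MIPE at 11 points (0.78 nM-46 µM) and NPC at 8 points (0.59 nM-46 µM); follow-ups used 11 points.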

[14] = qHTS of pediatric cancer cell lines to identify multiple opportunities for drug repurposing: Primary screen for Rh30 cells (AID 1347107); note: series mostly up to about 46 µM; nearly all actives have a fitted effect of over 75% in size
Procedure, shortened: as §2

[15] = qHTS of pediatric cancer cell lines to identify multiple opportunities for drug repurposing: Primary screen for Rh41 cells (AID 1347108);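 note: series mostly up to about 46 µM; luminescence drop marks cytotoxic hits; nearly all actives have a fitted effect of over 70% in size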
Procedure, shortened: as §1

Measured: Potency

CCN(CC)CCNC(C(=O)OCCC(C)C)c1ccccc1 (stereo not given)
inactive: all assays above

CC1(C)CO[C@@H](CC(=O)O)CN1
inactive: all assays above

NCCNCCNCCN
inactive: all assays above

COc1ccc(S(=O)(=O)Nc2nnc(CC(C)C)s2)cc1
inactive: all assays above

CCC(=O)c1ccc(O)cc1
inactive: all assays above

COc1ccc(Cl)cc1C(=O)NCCc1ccc(S(=O)(=O)NC(=O)NC2CCCCC2)cc1
inactive: all assays above

O=S(=O)(O)c1cc(I)c(O)c2ncccc12
inactive: all assays above

O=c1cc[nH]c(=O)[nH]1
inactive: all assays above

O=C1c2c(O)cccc2Cc2cccc(O)c21
inactive: all assays above

Cc1cc(O)cc2c1O[C@](C)(CCC[C@H](C)CCC[C@H](C)CCCC(C)C)CC2
inactive: all assays above

CCOC(=O)[C@H](CCc1ccccc1)N[C@@H](C)C(=O)N1C(=O)N(C)C[C@H]1C(=O)O
inactive: all assays above

CC/C=C(\C(=O)N[C@@H]1C(=O)N2C(C(=O)OCOC(=O)C(C)(C)C)=C(COC(N)=O)CS[C@H]12)c1csc(N)n1
inactive: all assays above

CC12CCC(CC1)C(C)(C)O2
inactive: all assays above

CC(C)(C(=O)O)c1ccc(C(O)CCCN2CCC(C(O)(c3ccccc3)c3ccccc3)CC2)cc1 (stereo not given)
inactive: all assays above

N[C@@H](CSCCCO)C(=O)O
inactive: all assays above

Cc1cccc(Nc2cc(Cl)nc(SCC(=O)O)n2)c1C
inactive: all assays above

C[C@H](NC(CCc1ccccc1)C(=O)O)C(=O)N1CCC[C@H]1C(=O)O (stereo not given in full)
inactive: all assays above

COC(=O)[C@H]1[C@H]2C[C@@H]3c4[nH]c5cc(OC)ccc5c4CCN3C[C@H]2C[C@@H](OC(=O)COc2ccc(OC)cc2)[C@@H]1OC
inactive: all assays above

O=C1NC(=O)[C@@]2(CCOc3ccc(F)cc32)N1
inactive: all assays above

O=C1O[C@H](CO)[C@@H](O)[C@H](O)[C@H]1O
inactive: all assays above

O=C1OC(OC(=O)c2cccnc2Nc2cccc(C(F)(F)F)c2)c2ccccc21 (stereo not given)
inactive: all assays above

C[C@@H]1CCN(C(=O)[C@H](CCCN=C(N)N)NS(=O)(=O)c2cccc3c2NC[C@H](C)C3)[C@@H](C(=O)O)C1
inactive: all assays above

CN(C)CCCO[C@@H]1[C@H]2OC(C)(C)O[C@H]2O[C@@H]1C(O)CO (stereo not given in full)
inactive: all assays above

O=C(O)c1ccccc1O
inactive: all assays above

O=c1cc(CO)occ1O
inactive: all assays above

CN(C)CCOC(C)(c1ccccc1)c1ccccn1 (stereo not given)
inactive: all assays above

CC(COc1ccccc1)NC(C)C(O)c1ccc(O)cc1 (stereo not given)
inactive: all assays above

CC(=O)Oc1c(C)c(C)c2c(c1C)CC[C@@](C)(CCC[C@H](C)CCC[C@H](C)CCCC(C)C)O2
inactive: all assays above

COc1cc(C(=O)N2CCOCC2)cc(OC)c1OC
inactive: all assays above

Oc1cccc(O)c1
inactive: all assays above

C[C@]12C[C@H](O)[C@H]3[C@@H](CCC4=CC(=O)CC[C@@]43C)[C@@H]1CC[C@@H]2C(=O)CO
inactive: all assays above

O=C(O)CC(O)C(=O)O (stereo not given)
inactive: all assays above

CN1CCOC(c2ccccc2)c2ccccc2C1 (stereo not given)
inactive: all assays above

Nc1ccc(S(=O)(=O)Nc2ccc(Cl)nn2)cc1
inactive: all assays above
